Measured values as given in PubChem BioAssay (NCATS).
Where “and” joins values, the source holds several entries; their conditions need not be identical. Identical values can stand only once. Records with an inconclusive call do not appear. Calls of active or inactive are those of the source. The call rests on the fitted dose curve; in most records, active means well fitted inhibition curve with a large enough effect; inconclusive means small, poorly fitted or top-dose-only effect; inactive means flat fitted curve, though single readings scatter.

Experiments:
CRL-7250 [1] = assay: Cytotoxic Profiling of Annotated Libraries Using Quantitative High-Throughput Screening (AID 1296008); conditions: Five cell lines viability, CellTiter-Glo ATP luminescence, 48-72 h; max response: hits give low values; further: potency means the concentration at half of the fitted maximal effect; on max response: on the % scale 0 is the no-effect control and ±100 the full control effect
In short: (§1)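 Cytotoxicity was measured as CellTiter-Glo ATP luminescence, read after 10 min at room temperature. Compound treatment of the cells lasted 48 or 72 hr at 37 degrees Celsius in a qHTS format.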

HEK293 = assay: as above; conditions: Five cell lines viability, CellTiter-Glo ATP luminescence, 48-72 h; max response: hits give low values
In short: as §1

HaCat [2] = assay: as above; conditions: Five cell lines viability, CellTiter-Glo ATP luminescence, 48-72 h; max response: hits give low values
In short: as §1

KB-3-1 = assay: as above; conditions: Five cell lines viability, CellTiter-Glo ATP luminescence, 48-72 h; max response: hits give low values
In short: as §1

NIH3T3 = assay: as above; conditions: Five cell lines viability, CellTiter-Glo ATP luminescence, 48-72 h; max response: hits give low values
In short: as §1

W2 = assay: qHTS profiling for inhibitors of Plasmodium falciparum proliferation (AID 504749); further: potency means the concentration at half of the fitted maximal effect; conditions: P. falciparum in erythrocytes, SYBR Green DNA, 72 h; series mostly up to 28.7 µM
In short: (§2)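 Three-day growth assay of blood-stage parasites in erythrocytes (0.3% parasitemia, 2.5% hematocrit) at 37 C, 5% CO2, quantified by SYBR Green DNA staining after overnight detergent lysis.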

TAB165 = assay: as above; conditions: P. falciparum in erythrocytes, SYBR Green DNA, 72 h; series mostly up to 28.7 µM
In short: as §2

HEK293T = assay: qHTS assay to identify novel small-molecules to repurpose for Merkel cell carcinoma treatment (AID 1296009); conditions: MCC and control cell lines, CellTiter-Glo viability, 72 h; at 44.8 µM (top of the series)
In short: (§3)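 After compound transfer in DMSO, plates were kept 72 hr at 37 degree celsius. Luminescent ATP signal from CellTiter-Glo served as viability measure, normalized against DMSO and no-cell controls.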

HACAT [3] = assay: as above; conditions: MCC and control cell lines, CellTiter-Glo viability, 72 h; at 44.8 µM (top of the series) unless noted
In short: as §3

CRL-7250 [4] = assay: as above; conditions: MCC and control cell lines, CellTiter-Glo viability, 72 h; at 44.8 µM (top of the series) unless noted
In short: as §3
Further: nearly all actives have a fitted effect of over 60% in size.

CN1[C@@H]2CC[C@H]1CC(OC(=O)c1cc(Cl)cc(Cl)c1)C2 (stereo not given in full)
active: Potency (HEK293) 26.6 µM
inactive: max response (CRL-7250 [1]) -20.4% | max response (HaCat [2]) 3.49% | max response (KB-3-1) -13.9%

COc1cc(CC(C)N)cc2c1OCO2 (stereo not given)
inactive: max response (CRL-7250 [1]) -5.81% | max response (HEK293) -16.7% | max response (HaCat [2]) 1.78% | max response (KB-3-1) -6.39% | max response (NIH3T3) -6.97%

COCC(=O)N(c1c(C)cccc1C)C(C)C(=O)OC (stereo not given)
inactive: Potency (W2) | max response (CRL-7250 [1]) 1.66% | max response (HEK293) -19.3% | max response (HaCat [2]) 3.69% | max response (KB-3-1) -13.6% | outcome (NIH3T3)

COc1ccc(C(=O)N2CCCC2=O)cc1
inactive: Potency (TAB165) | Potency (W2) | max response (CRL-7250 [1]) -4.75% and 1.19% | outcome (HEK293) | max response (HaCat [2]) -10.2% and -4.53% | max response (KB-3-1) -8.06% | max response (NIH3T3) -15.7% and -0.26% | outcome (HEK293T)

C[C@]12CC[C@H]3[C@@H](CCC4=CC(=O)CC[C@@H]43)[C@@H]1CC[C@@H]2O
inactive: max response (CRL-7250 [1]) -5% | max response (HEK293) 0.616% | outcome (HaCat [2]) | max response (NIH3T3) -16.1% | outcome (HACAT [3])
active: Potency (KB-3-1) 11.6 µM and 20.6 µM

CCO[C@H]1O[C@@H]2OC3(C)CC[C@H]4[C@H](C)CC[C@@H]([C@H]1C)[C@@]24OO3
active: Potency (HEK293) 5.96 µM
inactive: max response (CRL-7250 [1]) 3.38% | max response (HaCat [2]) -19.4% | max response (NIH3T3) 0.769%

Cc1ccc([N+](=O)[O-])[c]2c1[O][Hg]2
active: Potency (CRL-7250 [1]) 1.5 µM | Potency (HEK293) 1.06 µM | Potency (HaCat [2]) 6.68 µM | Potency (NIH3T3) 4.22 µM

C=CCN1CC[C@]23CCCC[C@H]2[C@H]1Cc1ccc(O)cc13
inactive: max response (CRL-7250 [1]) 1.58% | max response (HEK293) -6.38% | outcome (HaCat [2]) | max response (KB-3-1) 20.9% | max response (NIH3T3) -4.67% | outcome (HACAT [3])

COP(=O)(OC)C(O)C(Cl)(Cl)Cl (stereo not given)
inactive: Potency (TAB165) | max response (CRL-7250 [1]) 3.85% | outcome (HEK293) | outcome (HaCat [2]) | max response (KB-3-1) -12.2% | outcome (NIH3T3) | outcome (HACAT [3]) | outcome (HEK293T)
active: Potency (W2) 4.26 µM

ClC1=C(Cl)C2(Cl)C(CBr)CC1(Cl)C2(Cl)Cl (stereo not given)
inactive: Potency (TAB165) | max response (CRL-7250 [1]) -0.0053% | outcome (HEK293) | outcome (HaCat [2]) | max response (KB-3-1) -4.74% | max response (NIH3T3) -4.41% | outcome (HACAT [3]) | outcome (HEK293T)

O=C(CBr)Nc1ccc(Cl)cc1C(=O)c1ccccc1F
inactive: outcome (CRL-7250 [1]) | max response (HEK293) -0.335% | max response (HaCat [2]) 3.69% | outcome (NIH3T3) | outcome (CRL-7250 [4])
